# From PMC8384837, “Expanding the binding specificity for RNA recognition by a PUF domain”
# Assays:
# Assay in all cases: yeast three-hybrid, YBZ-1, SC-Leu-His + 0.5 mM 3-AT, 4 days
# Details in all cases: tags: N-Gal4 AD-HA kept; label: inside an RPR1-promoter hybrid RNA with tandem MS2 sites; ssRNA
# PUM1 PUF domain R3-LWK = PUM1 PUF domain R3-LWK (Homo sapiens, UniProt Q14671 828-1176, C935L;R936W;Q939K)
# How it was run: (§1)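 Sequencing with Illumina followed PCR amplification of the repeat regions from transformants grown four days on SC-Leu (input) or SC-Leu-His + 0.5 mM 3-AT (selection). The transformants were strain YBZ-1 with a LexA–MS2 coat fusion and a HIS3 reporter, carrying Pumilio-1 PUF domain libraries and matching RNA elements. The interaction score is the log change in variant frequency from input to selection, computed in log2 with a pseudocount of 1 for absent variants.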
# PUM1 PUF domain R3-FCR = PUM1 PUF domain R3-FCR (Homo sapiens, UniProt Q14671 828-1176, C935F;R936C;Q939R)
# How it was run: as §1
# PUM1 PUF domain R6-FYM = biological target: T1, PUM1 PUF domain R6-FYM (Homo sapiens, UniProt Q14671 828-1176, N1043F;Q1047M)
# T1 sequence: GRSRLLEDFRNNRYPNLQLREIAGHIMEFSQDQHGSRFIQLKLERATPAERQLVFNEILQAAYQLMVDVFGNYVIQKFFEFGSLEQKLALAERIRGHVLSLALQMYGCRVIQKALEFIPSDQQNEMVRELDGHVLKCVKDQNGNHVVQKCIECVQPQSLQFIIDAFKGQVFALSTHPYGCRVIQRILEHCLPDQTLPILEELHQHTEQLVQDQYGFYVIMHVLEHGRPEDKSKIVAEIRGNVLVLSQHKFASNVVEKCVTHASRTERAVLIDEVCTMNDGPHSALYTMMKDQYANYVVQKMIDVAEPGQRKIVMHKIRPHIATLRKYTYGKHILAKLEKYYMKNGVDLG
# How it was run: as §1
# PUM1 PUF domain R3-VRN = PUM1 PUF domain R3-VRN (Homo sapiens, UniProt Q14671 828-1176, C935V;Q939N)
# How it was run: as §1
# PUM1 PUF domain R5-RQD = PUM1 PUF domain R5-RQD (Homo sapiens, UniProt Q14671 828-1176, C1007R;R1008Q;Q1011D)
# How it was run: as §1
# PUM1 PUF domain R5-KAC = PUM1 PUF domain R5-KAC (Homo sapiens, UniProt Q14671 828-1176, C1007K;R1008A;Q1011C)
# How it was run: as §1
# PUM1 PUF domain R7-LTV = PUM1 PUF domain R7-LTV (Homo sapiens, UniProt Q14671 828-1176, S1079L;N1080T;E1083V)
# Chain of PUM1 PUF domain R7-LTV (Q14671 828-1176 S1079L/N1080T/E1083V): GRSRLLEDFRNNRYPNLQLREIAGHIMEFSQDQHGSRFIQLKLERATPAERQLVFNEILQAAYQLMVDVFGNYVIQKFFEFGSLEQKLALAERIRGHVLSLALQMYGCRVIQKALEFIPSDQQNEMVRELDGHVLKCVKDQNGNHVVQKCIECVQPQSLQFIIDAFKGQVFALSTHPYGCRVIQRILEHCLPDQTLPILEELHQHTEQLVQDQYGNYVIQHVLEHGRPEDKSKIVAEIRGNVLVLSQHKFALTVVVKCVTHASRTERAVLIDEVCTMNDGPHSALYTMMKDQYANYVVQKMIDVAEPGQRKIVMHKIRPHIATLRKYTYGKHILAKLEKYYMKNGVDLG
# How it was run: as §1
sequence,measurement,setting,value
GGCUAGAACUAGUGGAUCCCCCGGCGCCCGGCGGCUCGAGCCCGGGUAAGUGUAAUUAGUCUGCAUGCCGCCGGGCGCCAUGCCUGCAGGUCGACUCUAGAAAACAUG,binding signal,PUM1 PUF domain R3-LWK,5.28 log2 enrichment (interaction score)
same,binding signal,PUM1 PUF domain R3-FCR,1.6 log2 enrichment (interaction score)
GGCUAGAACUAGUGGAUCCCCCGGCGCCCGGCGGCUCGAGCCCGGGUAAGUGUAAAUAGUCUGCAUGCCGCCGGGCGCCAUGCCUGCAGGUCGACUCUAGAAAACAUG,binding signal,PUM1 PUF domain R3-LWK,3.42 log2 enrichment (interaction score)
same,binding signal,PUM1 PUF domain R6-FYM,2.99 log2 enrichment (interaction score)
same,binding signal,PUM1 PUF domain R3-VRN,3.59 log2 enrichment (interaction score)
GGCUAGAACUAGUGGAUCCCCCGGCGCCCGGCGGCUCGAGCCCGGGUAAGUGUCAAUAGUCUGCAUGCCGCCGGGCGCCAUGCCUGCAGGUCGACUCUAGAAAACAUG,binding signal,PUM1 PUF domain R5-RQD,3.67 log2 enrichment (interaction score)
same,binding signal,PUM1 PUF domain R5-KAC,4.63 log2 enrichment (interaction score)
GGCUAGAACUAGUGGAUCCCCCGGCGCCCGGCGGCUCGAGCCCGGGUAAGUGUUAAUAGUCUGCAUGCCGCCGGGCGCCAUGCCUGCAGGUCGACUCUAGAAAACAUG,binding signal,PUM1 PUF domain R5-KAC,3.67 log2 enrichment (interaction score)
GGCUAGAACUAGUGGAUCCCCCGGCGCCCGGCGGCUCGAGCCCGGGUAAGUUUAAAUAGUCUGCAUGCCGCCGGGCGCCAUGCCUGCAGGUCGACUCUAGAAAACAUG,binding signal,PUM1 PUF domain R7-LTV,4.94 log2 enrichment (interaction score)
GGCUAGAACUAGUGGAUCCCCCGGCGCCCGGCGGCUCGAGCCCGGGUAAGUGUAAGUAGUCUGCAUGCCGCCGGGCGCCAUGCCUGCAGGUCGACUCUAGAAAACAUG,binding signal,PUM1 PUF domain R3-FCR,5.77 log2 enrichment (interaction score)
